Screens from PubChem.
MCF10A rerep: DNA re-replication induction in MCF 10a cells. MCF 10A DNA re-replication, Hoechst nuclear intensity, 48 h. 2.9% of 350,000 active. Potency, µM (titrated, usually from 46.1 µM), inactives show at the top dose activity, positive = re-replication, usual class: activators; further: potency means the concentration at half of the fitted maximal effect; % of control where 0% means no effect; nearly all actives have a fitted effect of over 50% in size
KCNH2 WT inh: KCNH2 (human, wildtype) channel inhibition. Q12809. U2OS, BacMam KCNH2, thallium flux FluxOr; active compounds read low. activity change, % at 1.84 µM. 0.37% of 340,000 active. AID 720551;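 active means maximum activity change below -70%; inconclusive means maximum activity change between -70% and -50%; inactive means maximum activity change above -50%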; further: on the % scale 0 is the no-effect control and ±100 the full control effect
Target sequence (Q12809 whole entry, looked up): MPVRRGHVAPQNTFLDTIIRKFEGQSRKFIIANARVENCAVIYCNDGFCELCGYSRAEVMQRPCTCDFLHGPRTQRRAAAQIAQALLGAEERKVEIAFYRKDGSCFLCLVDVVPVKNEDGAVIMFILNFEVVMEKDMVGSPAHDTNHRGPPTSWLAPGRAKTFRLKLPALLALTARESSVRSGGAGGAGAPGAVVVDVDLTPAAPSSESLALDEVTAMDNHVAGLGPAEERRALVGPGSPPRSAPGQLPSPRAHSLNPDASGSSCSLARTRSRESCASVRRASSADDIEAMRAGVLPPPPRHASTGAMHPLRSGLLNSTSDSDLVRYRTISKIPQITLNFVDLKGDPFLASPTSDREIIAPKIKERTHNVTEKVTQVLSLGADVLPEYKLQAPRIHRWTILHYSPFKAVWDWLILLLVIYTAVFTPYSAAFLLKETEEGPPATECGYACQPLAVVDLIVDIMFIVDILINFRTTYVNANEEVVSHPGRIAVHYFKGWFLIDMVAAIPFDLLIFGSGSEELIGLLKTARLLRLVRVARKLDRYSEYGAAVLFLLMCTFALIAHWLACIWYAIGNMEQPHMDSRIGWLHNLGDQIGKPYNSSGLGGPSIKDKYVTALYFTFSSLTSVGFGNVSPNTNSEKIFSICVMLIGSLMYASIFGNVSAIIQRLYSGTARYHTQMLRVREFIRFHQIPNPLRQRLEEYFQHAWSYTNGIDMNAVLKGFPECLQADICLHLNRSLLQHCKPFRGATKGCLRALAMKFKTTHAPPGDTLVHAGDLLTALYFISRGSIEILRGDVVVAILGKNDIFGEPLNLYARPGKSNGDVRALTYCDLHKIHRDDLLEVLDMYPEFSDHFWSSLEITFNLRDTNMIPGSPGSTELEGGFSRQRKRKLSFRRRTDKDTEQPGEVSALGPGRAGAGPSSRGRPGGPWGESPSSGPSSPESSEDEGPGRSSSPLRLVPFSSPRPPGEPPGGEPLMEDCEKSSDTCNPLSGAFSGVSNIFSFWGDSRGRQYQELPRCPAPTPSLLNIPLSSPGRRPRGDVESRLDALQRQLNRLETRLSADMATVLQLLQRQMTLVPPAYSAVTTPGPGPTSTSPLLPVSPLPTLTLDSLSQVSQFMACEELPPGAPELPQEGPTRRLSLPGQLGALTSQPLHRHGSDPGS
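U2OS cells were transduced with wild-type KCNH2 virus (2.03 x 10^8 / mL) for 4 h at room temperature, then cultured overnight at 37 C. Thallium flux was read with FluxOr dye. Rate constants were normalized to DMSO controls.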
KCNH2 3.1 block: inhibitors of human KCNH2 3.1 potassium channel isoform; U2OS KCNH2 3.1, thallium flux FluxOr; active compounds read low; activity change, % (tested at about 1.8 µM); 0.95% of 340,000 active; AID 720553;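 active means maximum activity change below -70%; inconclusive means maximum activity change from -70% to -50%; inactive means maximum activity change above -50%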;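 further: thallium influx rate constant from kinetic fluorescence after stimulation buffer; on the % scale 0 is the no-effect control and ±100 the full control effect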
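U2OS cells transduced with KCNH2 3.1 mutant virus (1.77 x 10^8 /mL, 4 h), plated overnight at 37 C, loaded 45 min with FluxOr dye plus Red40 quencher. Thallium flux rate constant from kinetic reads after stimulation buffer, normalised to controls.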
SW480 rerep: inducers of DNA re-replication in SW480 colon cancer cells; SW480 DNA re-replication, Hoechst DNA content imaging, 48 h; AID 624297; Potency, µM (series often up to 46.1 µM), for inactives: at the highest dose re-replication activation, actives largely listed as activators; 1.8% of 340,000 active; further: potency means the concentration at half of the fitted maximal effect; % of control where 0% means no effect; nearly all actives have a fitted effect of over 55% in size
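Image-based read-out: total Hoechst fluorescence of nuclei (405 nm excitation, 500-530 nm emission), with hits raising the fraction of high-intensity nuclei. SW480 colon cells incubated 48 hr with compounds at 37 C.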
KB-V1 cytotox: KB-V1 MDR subline cytotoxicity; KB-V1 MDR cells viability, CellTiter-Glo, 72 h; Potency, µM (titrated, usually from 46.1 µM), actives largely listed as cytotoxic; 3.4% of 400,000 active; further: potency means the concentration at half of the fitted maximal effect; on the % scale 0 is the no-effect control and ±100 the full control effect; nearly all actives have a fitted effect of over 60% in size
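KB-V1 MDR subline cells in DMEM (phenol-red free, 10% FBS) exposed to compounds in qHTS concentration series for 72 h at 37 degrees C. Viability read by CellTiter-Glo luminescence; concentration-effect curves fitted after normalization and correction.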
KB-3-1 tox: KB-3-1 parental cell cytotoxicity; 1.4% of 400,000 active; Potency, µM (titrated, usually from 46.1 µM), most hits filed as cytotoxic; KB-3-1 viability, CellTiter-Glo ATP luminescence, 72 h; further: potency means the concentration at half of the fitted maximal effect; on the % scale 0 is the no-effect control and ±100 the full control effect; nearly all actives have a fitted effect of over 60% in size
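Parental KB-3-1 adenocarcinoma cells in phenol-red-free DMEM with 10% FBS were pin-treated with compounds at several concentrations, incubated 72 h at 37 °C, and viability read by CellTiter-Glo luminescence; concentration-effect curves were fitted after normalization.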
Starred values were filed as active, the others as inactive; i = inactive; u = inconclusive; x = no result shown; [ ] = dose if it differs, or a comment. Rows were chosen to be rich in hits. Some 7.6% of all compounds tested hit in one or more screens of this group. Unless noted, the call rests on the fitted dose curve; in most records, active means well fitted curve in the direction sought with a large enough effect; inconclusive means small, poorly fitted or top-dose-only effect, or another doubt; inactive means no such curve, though single readings can be large; an effect the other way counts as inactive or inconclusive.

SMILES	MCF10A rerep	KCNH2 WT inh	KCNH2 3.1 block	SW480 rerep	KB-V1 cytotox	KB-3-1 tox
O=C(Nc1c2c(nn1-c1ccc(Cl)cc1)CS(=O)(=O)C2)c1ccccc1F	x	x	x	x	i	i
O=C(NNC(=O)C1CCCCC1)c1cnccn1	-4.5%	-2.4	-21.0	-4.6%	u	i
O=C(Nc1ccccc1C(=O)NCC1CCCO1)c1ccccc1 (stereo unspecified)	2.1%	-7.3	-3.6	-3.1%	i	i
Cc1ccc(C(=O)NC2CCS(=O)(=O)C2)cc1S(=O)(=O)N1CCCCCC1 (stereo unspecified)	0.5%	13.9	-114.2*	1.8%	i	i
CC(=O)N1CCc2c(sc3c2c(=O)n(CCc2ccccc2)c(=O)n3Cc2ccc(Cl)cc2)C1	x	x	x	x	u	20.6µM*
Cc1ccccc1-c1ccc(Nc2ccc(N3CCOCC3)cc2)nn1	15.5%	-32.6	-73.4*	-2.4%	20.6µM*	i
CCn1c(Oc2ccc(F)cc2F)nc2c1c(=O)n(C)c(=O)n2C	x	x	x	x	u	i
CCc1ccc(Nc2ccc(S(=O)(=O)N3CCOCC3)cc2[N+](=O)[O-])cc1	-9.3%	-8.9	1.5	2.8%	23.1µM*	i
S=C(NCCC1=CCCCC1)Nc1ccc(Cl)cc1	9.7%	1.9	-1.6	4.3%	7.31µM*	i
CCN(CC)CCCNc1ccc(-c2nnc(-c3ccc(OCC(C)C)cc3)o2)cn1	u	-20.6	-4.1	20.6µM*	u	20.6µM*
COc1ccc(Br)c(Cn2c(C)c(C(=O)N(C)Cc3ccc(F)cc3)sc2=O)c1	x	x	x	x	8.2µM*	u
CCN(C(=O)COc1ccc2ccc(=O)oc2c1)C1CCCCC1	0.0%	14.4	5.5	-5.9%	18.4µM*	i
O=C(C=P(c1ccccc1)(c1ccccc1)c1ccccc1)c1ccccc1-c1ccccc1C(=O)C=P(c1ccccc1)(c1ccccc1)c1ccccc1	63.5%	-2.1	-6.0	13µM*	i	u
O=C(Nc1ccc(Oc2ccc(NC(=O)Nc3ccccc3Cl)cc2)cc1)Nc1ccccc1Cl	u	-2.1	3.9	11.6µM*	i	u
Cc1ccc(C(=O)N2CC(=O)Nc3ccc(F)cc3C2c2ccccc2)cc1[N+](=O)[O-] (stereo unspecified)	0.9%	24.5	7.9	0.7%	14.6µM*	i
COc1ccc(-c2sc(Nc3ccccc3)n[n+]2-c2ccc(F)cc2)c(C)c1C	0.4%	-17.9	-17.1	-15.9%	i	i
Cc1ccc(C)c(S(=O)(=O)N2CCCC2CNC(=O)C(=O)NCc2ccccn2)c1 (stereo unspecified)	-20.9%	3.7	-0.3	18.4µM*	i	i
CCOC(CNC(=O)c1ccc(N2CCc3ccccc32)c([N+](=O)[O-])c1)OCC	17.4%	4.8	-17.9	-30.0%	2.59µM*	u
C=CCn1c(SCC(=O)N(C)C2CCS(=O)(=O)C2)nnc1-c1ccncc1 (stereo unspecified)	4.3%	-8.7	1.7	-9.6%	u	i
Fc1c(CSC(=S)N2CCOCC2)cccc1CSC(=S)N1CCOCC1	11.7%	-151.7*	-195.6*	-12.4%	u	u
CCOc1ccc(CN(C)C(=O)CNC(=O)C2CCCCC2)cc1OC	2.6%	1.7	-4.5	-3.2%	u	i
O=C(N1CCOCC1)N(Cc1cccs1)C1CCCC1	11.6%	-17.5	-79.9*	-0.7%	i	i
O=C(NC(Cc1c[nH]c2ccccc12)C(=O)O)OCC1c2ccccc2-c2ccccc21 (stereo unspecified)	x	x	x	x	i	i
CCCCCCC[n+]1ccc(/C=C/c2c[nH]c3ccccc23)cc1	x	x	x	x	i	0.411µM*
Cc1nn(-c2ccc(N3CCOCC3)nn2)c(C)c1CCC(=O)NCc1ccc(OC(C)C)cc1	x	x	x	x	i	i
SMILES	MCF10A rerep	KCNH2 WT inh	KCNH2 3.1 block	SW480 rerep	KB-V1 cytotox	KB-3-1 tox
Cc1ccccc1NC(=O)c1sc2nc(-c3cc4ccccc4oc3=O)[nH]c(=O)c2c1C	x	x	x	x	u	i
COc1cc(C(=O)N2CCCN(c3nc4cc(C)ccc4cc3C#N)CC2)cc(OC)c1OC	u	-5.1	0.0	-5.0%	18.4µM*	i
O=C(CSc1nc2ccccc2c(=O)n1-c1ccc(F)cc1)Nc1cc(S(=O)(=O)N2CCOCC2)ccc1Cl	-0.2%	-2.3	2.0	-1.9%	i	i
COc1ccc2c(c1)C(CC(C)=O)N(c1ccc(-c3cnc(OC)nc3)cc1)C(c1ccsc1)=C2 (stereo unspecified)	x	x	x	x	i	i
CCN(Cc1ccccc1)S(=O)(=O)c1ccc(F)c(C(=O)Nc2cc(C(F)(F)F)ccc2Cl)c1	x	x	x	x	i	i
NC(C(=O)O)C1ON=C(Cl)C1O (stereo unspecified)	0.4%	-12.6	x	u	1.64µM*	0.326µM*
Cc1ccc(C(=O)N2CCN(CCNC(=O)C(=O)Nc3ccc(Cl)cc3)CC2)cc1	7.6%	9.0	-86.9*	26.1%	i	i
O=C1C(Nc2ccccc2)=C/C(=N/S(=O)(=O)c2cccs2)c2ccccc21	3.26µM*	-15.5	-20.8	5.8µM*	u	u
O=C(CC(SCCO)c1ccc(F)cc1)c1ccco1 (stereo unspecified)	20.6µM*	3.4	2.2	u	i	i
N#Cc1cc(N2CCCCC2)c([N+](=O)[O-])cc1C#N	u	9.3	6.9	11.3%	i	i
N#Cc1c(Cl)nsc1NC(=O)c1ccccc1	u	9.0	0.4	0.6%	7.31µM*	u
CC(C)CNC(=S)Nc1ccc(Oc2ccccc2)cc1	8.2µM*	-30.1	4.0	-6.5%	16.4µM*	20.6µM*
CC(C)(C)c1ccc(C(=O)CC(Sc2ccc(Cl)cc2)C(=O)O)cc1 (stereo unspecified)	23.1µM*	-3.9	-2.4	u	u	u
Cc1onc(-c2ccccc2)c1C(=O)OCc1nnc(-c2ccc([N+](=O)[O-])cc2)o1	10.6%	-3.1	-29.5	-5.3%	14.6µM*	i
C=CCSc1nnc(C)c(/C=C/Nc2ccc(Cl)cc2)n1	20.6µM*	0.4	-18.6	u	i	i
CSc1ccccc1NC(=O)C1CCCN(S(C)(=O)=O)C1 (stereo unspecified)	-3.2%	1.6	-6.9	10.2%	i	i
CN1C(C(=O)NCc2ccc(OC(F)(F)F)cc2)CC2Cn3c(nc4ccccc43)C21 (stereo unspecified)	1.8%	8.6	-17.9	2.6%	i	i
CS(=O)(=O)Nc1ccc(-c2ccc(/C=C3\SC(N)=NC3=O)o2)cc1	23.1µM*	-8.5	9.4	13.5%	i	i
